For 40 compounds, Potency and activity change, negative = cytotoxicity results are on record in PubChem BioAssay (Tox21).

Results filed as inconclusive are left out. Entries that show only a call come without a potency. Unmarked numbers belong to inactive results. Calls of active or inactive are those of the source. Calls follow the shape of the full dose curve. Where a SMILES comes first, the peptide text is derived from it. [ ]: non-standard residue; d: D form. pGlu = O=C1CC[C@@H](C(=O)O)N1
Potency is read from the fitted curve at half-maximal effect.

This test can be described thus: qHTS assay to identify small molecule agonists of the hypoxia (HIF-1) signaling pathway - cell viability counter screen (AID 1224844). Also: nearly all actives have a fitted effect of over 50% in size. To be noted: HRE-bla ME-180 viability, CellTiter-Glo luminescence, 17 h; series mostly up to 76.8 µM. The source says:
National Center for Advancing Translational Sciences [NCATS]
NIH Chemical Genomics Center [NCGC]
U.S. Environmental Protection Agency [EPA]
National Institutes of Environmental Health Sciences [NIEHS]
National Toxicology Program [NTP]
U.S. Food and Drug Administration [FDA]
Hypoxia-inducible factor-1 (HIF-1) is the major hypoxia-regulated transcription factor that controls cellular responses to low oxygen concentration. HIF-1 is composed of two subunits: hypoxia responsive HIF-1-alpha and constitutively expressed HIF-1-beta, which is also known as aryl hydrocarbon receptor nuclear translocator. During hypoxic conditions, HIF-1-alpha heterodimerizes with HIF-1-beta and translocates into the nucleus where the HIF-1 complex binds to the hypoxia-response element (HRE) and activates expression of target genes such as VEGF (vascular endothelial growth factor). The HIF-1 pathway is essential to normal growth and development, and is involved in the pathophysiology of cancer, inflammation, and ischemia.
Using a beta-lactamase reporter-gene under control of the hypoxia response element, a cell-based assay [CellSensor(TM) HRE-bla ME-180 from Life Technologies, Carlsbad, CA] was used to measure hypoxia-induced signaling. Tox21 10K library compounds were measured for their ability to induce the reporter gene activity. The cytotoxicity of the Tox21 compound library against HRE-bla ME-180 cell line was tested in parallel by measuring cell viability using CellTiter-Glo assay (Promega, Madison, WI) in the same assay wells.
Tox21 Assay Protocol Summary:
HRE-bla ME-180 cells were dispensed at 2,000 cells per well in 6 uL of assay medium containing 0.5% dialyzed FBS into black wall/clear-bottom 1536-well plates using a Multidrop Combi (Thermo Scientific, Waltham, MA) dispenser. After the assay plates were incubated at 37C and 5% CO2 for 5 hrs, 23 nL of compounds dissolved in DMSO, positive controls or DMSO only was transferred to each well of the assay plate using a Pintool station (Kalypsys, San Diego, CA). The assay plates were incubated at 37C and 5% CO2 for 17 hrs. One uL of LiveBLAzerTM B/G FRET substrate (CCF4-AM) (Life Technologies) was added to each well using a Flying Reagent Dispenser (FRD, Aurora Discovery, San Diego, CA). After 2 hr incubation at room temperature, fluorescence intensity (405 nm excitation, 460 nm and 530 nm emissions) was measured using an Envision plate reader (PerkinElmer, Shelton, CT). For cytotoxicity, 4 ul/well of CellTiter-Glo reagent was added into the assay plates using an FRD. After 30 min incubation at room temperature, the luminescence intensity was measured using a ViewLux plate reader (PerkinElmer).
For orientation: Quantitative high-throughput screening tests each substance at several concentrations.
With `Nc1ccccn1`, the Potency result is “inactive”.

On to `C=CCOCC(O)CO` (stereo not given), for which the Potency result was “inactive”.

Turning to `O=C(O)CNC(=O)c1ccccc1`, the Potency entry was “inactive”.

With `O=S(=O)(O)c1cccc2ccccc12`, the Potency result was “inactive”.

Take `CNCC(O)c1ccc(O)c(O)c1` (stereo not given): the Potency result was “inactive”.

`CCCCS(=O)(=O)N[C@@H](Cc1ccc(OCCCCC2CCNCC2)cc1)C(=O)O`: the Potency entry is “inactive”.

As to `CN1CCN(c2cc3c(nn2)Oc2ccccc2N3C)CC1`, the activity change, negative = cytotoxicity was 1.97% [at 15.8 µM].

For `CC(C)(CCC(=O)O)C(=O)O`, the Potency entry is “inactive”.

On to `O=Cc1cccc(Br)c1`, for which the Potency entry was “inactive”.

Consider `CCCCCCC1CCC(=O)O1` (stereo not given), for which the Potency entry was “inactive”.

As for `CCCCCCCCCCCCCCC(=O)O`, the Potency result is “inactive”.

`NC(=O)N1c2ccccc2CC(=O)c2ccccc21`: the Potency entry was “inactive”.

Consider `NC(=O)NC1N=C([O][Al])NC1=O` (stereo not given), for which the Potency result was “inactive”.

For the compound `CC1=CC(=O)[C@H]2C[C@@H]1C2(C)C`, the Potency result is “inactive”.

`CCNS(=O)(=O)c1ccc(C)cc1`: the Potency entry is “inactive”.

`CN1CCC(=C2c3ccccc3CCc3cccnc32)CC1`: the Potency entry is “inactive”.

Take `CCCn1cc[n+](C)c1C`: the Potency entry was “inactive”.

Regarding `CCCC(=O)O[C@]1(C(=O)CC)CC[C@H]2[C@@H]3CCC4=CC(=O)CC[C@]4(C)[C@H]3[C@@H](O)C[C@@]21C`, the Potency was 19 µM (active).

On to `CCCCOC(=O)CCC(C)=O`, for which the Potency entry is “inactive”.

In the case of `COc1cc(C)nc(-n2nc(C)cc2OC)n1`, the Potency entry was “inactive”.

Take `C=C(C)C(=O)OCCOCCOCCOCCOC(=O)C(=C)C`: the Potency entry is “inactive”.

Turning to `C[N+]1(C)[C@@H]2CC(OC(=O)[C@H](CO)c3ccccc3)C[C@H]1[C@@H]1O[C@@H]12` (stereo not given in full), the Potency entry is “inactive”.

With `CCNC(=O)[C@@H]1CCCN1C(=O)[C@H](CCCN=C(N)N)NC(=O)[C@H](CC(C)C)NC(=O)CNC(=O)[C@H](Cc1ccc(O)cc1)NC(=O)[C@H](CO)NC(=O)[C@H](Cc1c[nH]c2ccccc12)NC(=O)[C@H](Cc1cnc[nH]1)NC(=O)[C@@H]1CCC(=O)N1` ([pGlu]HWSYGLRP-NHEt), the Potency entry was “inactive”.

`[K+]`: the Potency entry is “inactive”.

Turning to `CN(C)C(=O)Oc1ccc[n+](C)c1`, the Potency result was “inactive”.

Turning to `CCOC(=O)c1ccccc1`, the Potency entry was “inactive”.

As to `Cc1coc2ccccc2c1=O`, the Potency result was “inactive”.

Turning to `O=C(c1ccccc1)C1(O)CCCCC1`, the Potency result is “inactive”.

For `CNCCO`, the Potency entry was “inactive”.

Regarding `C=CCCCCCCCCC(=O)OCC`, the Potency result is “inactive”.

`CN1[C@@H]2CC[C@H]1CC(OC(=O)C(O)c1ccccc1)C2` (stereo not given in full): the Potency entry was “inactive”.

Regarding `CCCCCC(C)N` (stereo not given), the Potency result is “inactive”.

As for `CCC1C(=O)OCC1Cc1cncn1C` (stereo not given), the Potency result is “inactive”.

For the compound `C[N+]1(C)CCCC(OC(=O)C(O)(c2ccccc2)c2ccccc2)C1` (stereo not given), the Potency entry is “inactive”.

Consider `C[N+](C)(C)CCCCCCCCCC[N+](C)(C)C`, for which the Potency entry is “inactive”.

For the compound `O=C(O)c1cc(C(=O)O)cc(C(=O)O)c1`, the Potency entry was “inactive”.

As for `CC(=O)Oc1cccc(C)c1`, the Potency entry was “inactive”.

On to `COCCOCC(OC)OC`, for which the Potency entry was “inactive”.

As for `CCN1CCOCC1`, the Potency result is “inactive”.

For the compound `CCOC(=O)c1cnc2c(cnn2CC)c1NN=C(C)C`, the Potency entry is “inactive”.
